# Screening data deposited in PubChem by several laboratories.
# This is a sample that favours compounds with a hit; in the whole collection about 6.6% have one here.
# BoNT A protease: inhibitors of Botulinum neurotoxin A light chain protease; inhibition, % at 10 µM; multiplex microsphere protease substrate cleavage, flow cytometry; AID 588499; 360,000 compounds, 0.17% hits; further: plate controls were buffer without enzyme for full effect and enzyme alone for no effect
# Anthrax LF inh2: inhibitors of Bacillus anthracis lethal factor protease. P15917. multiplex microsphere protease cleavage assay, LF. inhibition, % at 10 µM. 360,000 compounds, 0.12% hits; further: plate controls were buffer without enzyme for full effect and enzyme alone for no effect
# GDH-TPI counter-1: inhibits GDH-TPI coupling enzymes, artifact for Mtb FBA screen. inhibition, % at 4.8 µM. GDH-TPI coupled enzyme counterscreen, NADH absorbance. AID 588335. 360,000 compounds, 1.2% hits; in the data active means inhibition above about 30%;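 further: 0% = DMSO wells and 100% = wells lacking the enzyme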
# BoNT-F LC inh: inhibitors of Botulinum neurotoxin F light chain protease | Multiplex microsphere protease cleavage assay, flow cytometry | inhibition, % at 10 µM | 360,000 compounds, 0.22% hits; in the data active means inhibition above about 35%, passing the limit was not always enough; inconclusive means no clear call, values can overlap the other calls; further: plate controls were buffer without enzyme for full effect and enzyme alone for no effect
# Bead autofluor: counter-screen for toxin protease inhibitors: compound fluorescence; compound autofluorescence counterscreen, microsphere flow cytometry; hits give high values; fluorescence intensity (no concentration beside the values); 360,000 compounds, 3.1% hits; in the data active means fluorescence intensity above about 16000; inconclusive means no clear call, values can overlap the other calls
# Mtb FBA inh: inhibitors of M. tuberculosis fructose-bisphosphate aldolase; purified M. tuberculosis FBA, fluorescence read-out; inhibition, % at 1 µM; 360,000 compounds, 2.3% hits; in the data active means inhibition above about 27%;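 further: 0% = vehicle and 100% = reference inhibitor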
# Target sequence (P9WQA3 whole entry, looked up): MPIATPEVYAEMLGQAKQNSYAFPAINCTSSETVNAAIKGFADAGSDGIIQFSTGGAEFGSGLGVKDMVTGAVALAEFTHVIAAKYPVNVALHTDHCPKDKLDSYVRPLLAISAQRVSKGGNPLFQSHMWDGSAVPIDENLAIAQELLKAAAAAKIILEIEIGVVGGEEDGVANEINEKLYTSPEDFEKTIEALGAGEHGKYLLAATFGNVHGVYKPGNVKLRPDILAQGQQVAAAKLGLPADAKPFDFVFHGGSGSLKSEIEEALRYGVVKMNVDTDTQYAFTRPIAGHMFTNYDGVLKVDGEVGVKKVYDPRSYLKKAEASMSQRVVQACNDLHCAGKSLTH
# Mtb FBA confirm: confirmation of M. tuberculosis fructose-bisphosphate aldolase inhibitors; shares compounds with Mtb FBA inh; purified M. tuberculosis FBA, fluorescence read-out; inhibition, % at 1 µM; 5,600 compounds, 78% hits; AID 651616; in the data active means inhibition above about 27%;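 further: 0% = vehicle wells and 100% = reference inhibitor wells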
# GDH-TPI counter-2: counter-screen for M. tuberculosis FBA inhibitors: GDH-TPI coupled enzyme inhibition. AID 652141. GDH-TPI coupled enzyme counterscreen, fluorescence. 5,600 compounds, 81% hits. inhibition, % at 1 µM. shares compounds with Mtb FBA inh; in the data active means inhibition above about 10%
# GDH-TPI DR: counter-screen for M. tuberculosis FBA inhibitors: GDH-TPI dose response; shares compounds with Mtb FBA inh; GDH-TPI coupled enzyme assay, fluorescence, artifact counterscreen; IC50, µM; 170 compounds, 79% hits; AID 652145; call rule not given here
# * marks the source's active call; other numbers are inactive results; ? = inconclusive; . = not tested or not shown; + = active, no number. Unless noted, no stated cut-off is given here; in the data, active means inhibition above about 30%; inconclusive means no clear call, values can overlap the other calls; inactive means below that.
SMILES,BoNT A protease,Anthrax LF inh2,GDH-TPI counter-1,BoNT-F LC inh,Bead autofluor,Mtb FBA inh,Mtb FBA confirm,GDH-TPI counter-2,others
Cc1ccc(S(=O)(=O)N/N=C\c2cc3c(cc2Br)OCO3)cc1,-0.4,-1.4,7.8,-2.1,2551,41.7*,8.9,-3.8,
COc1cc2c(cc1NC(=S)Nc1ccccc1C)oc1ccccc12,0.4,-2.0,36.2*,-0.3,4337,110.7*,55.6*,42.6*,
COc1ccc(C(=O)N/C(=C/c2cccs2)C(=O)NC(C)(C)C)cc1OC,0.3,-2.4,2.2,-2.6,4194,1.2,.,.,
COc1ccc(-c2nc(C#N)c(N3CC(C)OC(C)C3)o2)cc1OC (centres undefined),-0.5,-0.4,5.7,18.0,?,61.5*,97.9*,85.2*,
O=C(NC(=S)N(Cc1ccccc1)c1ccccn1)C1CC1,-0.6,-1.5,7.1,2.3,2212,2.1,.,.,
CNc1cccc(-c2ccc(N3CCN(C)CC3)nc2)n1,0.0,-1.4,11.1,0.5,3391,53.8*,16.9,0.2,GDH-TPI DR=3.46*
O=C(COC(=O)/C=C/c1cccs1)Nc1ccc2ccccc2c1,0.8,-0.7,17.1,0.9,2031,3.2,.,.,
COC(=O)c1cc(=O)c2cccc(OC)c2[nH]1,-0.5,-0.8,16.2,-0.7,5628,43.3*,+,+,
Cc1ccc(Cl)c(OCC(=O)Nc2cc(S(=O)(=O)N3CCOCC3)ccc2N2CCCC2)c1,0.0,-1.1,-2.7,-0.7,6046,-0.8,.,.,
Fc1ccccc1/C=N/n1cnnc1,-0.1,2.5,-12.0,6.2,10290,4.7,.,.,
Cc1ccc(-c2cc(=O)c3ccccc3[nH]2)cc1,-0.4,-8.2,-0.4,-8.6,4143,2.6,.,.,
COc1ccc(CCNC(=O)c2ccccc2C(=O)NCCc2ccc(OC)cc2)cc1,-0.8,-3.7,3.7,-6.9,5910,-2.4,.,.,
O=C(COC(=O)c1ccccc1NCCO)Nc1cc(C(F)(F)F)ccc1N1CCOCC1,-0.7,0.7,3.7,1.2,6306,69.9*,3.0,-5.0,
COCC(=O)N(C)C[C@@H]1Oc2cc(-c3ccc(F)cc3)ccc2S(=O)(=O)N([C@H](C)CO)C[C@H]1C,0.1,4.7,-9.3,4.9,3363,0.2,.,.,
CC(C)S(=O)(=O)NC(=O)C1(C)CCN1C(=O)Cc1ccccc1 (centres undefined),-0.6,-6.2,-3.9,0.7,3963,0.0,.,.,
COc1ccc(Cl)cc1C=CC=Nc1ccccc1O,1.2,-2.3,8.6,-3.0,4747,-0.2,.,.,
COC(=O)C1=C(C)NC2=C(C(=O)CCC2)C1c1cccc(C)n1 (centres undefined),-2.4,0.4,3.5,-8.2,10380,27.7*,147.0*,121.1*,
COc1cc2[nH]c(-c3cccc(F)c3)cc(=O)c2cc1OC,-0.8,7.2,-3.5,-3.8,4453,28.0*,82.0*,64.2*,
CC1(C)Oc2ccc3ccc(=O)oc3c2C[C@H]1O,0.2,-3.8,15.6,2.3,3499,88.2*,148.6*,113.0*,
C[C@@H]1CN([C@@H](C)CO)C(=O)CCCn2nncc2CO[C@@H]1CN(C)C(=O)OCc1ccccc1,-0.1,-2.5,4.3,-3.6,3514,-2.2,.,.,
N#Cc1c(-c2ccco2)cc(C2CC2)nc1N,-4.3,-2.4,25.0,-28.7,9828,49.4*,12.7,-1.0,GDH-TPI DR=2.61*
COc1cc(OC)cc(-c2oc3cccnc3c2C#CCCO)c1,0.2,-7.8,10.8,4.7,3083,41.9*,-4.9,-5.0,
c1ccc(N2CC3COc4ccccc4C3=N2)cc1 (centres undefined),0.5,-10.0,17.2,0.1,3774,57.9*,73.1*,71.2*,
COc1ccc(-c2cc(C(=O)NCCN3CCOCC3)c3cc(C(C)C)ccc3n2)cc1,-4.7,3.0,12.7,-13.9,6568,42.4*,160.4*,152.6*,
CCOc1ccc(S(=O)(=O)NCc2ccc(OC)cc2)c2cccnc12,0.0,-0.5,6.4,4.0,2046,3.8,.,.,
SMILES,BoNT A protease,Anthrax LF inh2,GDH-TPI counter-1,BoNT-F LC inh,Bead autofluor,Mtb FBA inh,Mtb FBA confirm,GDH-TPI counter-2,others
CC(C)(C)C(=O)Nc1sc2c(c1-c1nc3ccccc3[nH]1)CCCC2,3.1,-0.8,18.9,7.7,6760,83.3*,82.8*,60.9*,
NC(=NCCc1ccccc1)NC(=O)c1cc(Cl)ccc1O,-1.2,-4.0,4.8,-5.3,4375,45.9*,89.5*,76.9*,
c1ccc2c(c1)OCC(C1=NCCN1)O2 (centres undefined),-0.5,-17.1,3.6,-10.3,4168,1.5,.,.,
OC[C@H]1O[C@@H](c2nc3ccc(-c4nc(-c5ccc(Br)cc5)no4)cc3[nH]2)C[C@@H]1O,0.3,-2.8,14.6,-8.1,2947,3.4,.,.,
CN(CC(=O)Nc1ccc(Br)cc1)Cc1ccccc1,1.0,-8.5,1.5,9.4,3608,1.1,.,.,
Cc1cc(=O)n2cc(-c3ccccc3)nc2[nH]1,-1.0,-0.8,6.4,-7.4,5416,89.0*,121.5*,94.3*,
[N-]=[N+]=NCc1cn2cccnc2n1,-0.3,0.1,5.0,-4.3,2056,62.6*,79.3*,63.3*,
CCOC(=O)CSc1nc2ccccc2c(=O)n1Cc1ccco1,0.3,1.1,-2.5,-4.5,7993,-1.1,.,.,
CC1(C)CC(=O)c2sc(NC(=O)CN3CCOCC3)nc2C1,-0.2,-0.3,14.8,-37.9,4872,5.7,.,.,
COc1cccc(CN2CC(C(=O)NCCc3cn4cccnc4n3)CCC2=O)c1 (centres undefined),-0.4,-7.0,2.6,-1.8,3500,47.1*,101.9*,71.1*,
COCCNC(=O)C1(C)CCCN(Cc2cc(C(F)(F)F)ccc2Cl)C1 (centres undefined),-0.2,-1.2,3.1,-2.8,3575,-1.7,.,.,
Nc1ccc2c3c(cccc13)-c1ccccc1-2,4.2,-5.3,-0.4,-5.9,4925,-4.1,.,.,
O=C(NC1(Cc2ccccc2)CCN(CCCc2ccccc2)C1=O)c1ccccc1 (centres undefined),0.0,-5.9,5.7,-5.6,4112,3.3,.,.,
O=S(=O)(c1cccc2nsnc12)N1CCCCC1,-1.3,-4.9,13.6,1.4,4290,4.0,.,.,
COCC(C)NC(=O)c1ccccc1OC(C)=O (centres undefined),-0.4,-1.8,9.9,22.5,4189,34.8*,42.2*,37.5*,
O=C(NCC1CCCO1)c1ccc2c(c1)N(Cc1ccccc1)C(=O)CS2 (centres undefined),-1.9,0.4,2.2,9.4,4516,-3.0,.,.,
CCN1CCN(S(=O)(=O)c2ccc(Cl)c(C(=O)NC3CCCC3)c2)CC1,-1.1,3.0,6.9,18.4,4401,47.2*,+,+,
C=CCn1c(=O)n(CCOC)c(=O)c2sc3ccccc3c21,-0.6,-10.6,10.6,-0.7,6327,37.5*,154.8*,164.3*,
CCCCNC(=O)Cn1cnc2sc(C)c(S(=O)(=O)N3CCN(c4ncccn4)CC3)c2c1=O,0.0,2.2,1.3,1.9,2206,5.8,.,.,
